The full data set covers some 7,900 targets. This sample favours those with a hit. About 0.6% of all pairs of compound and target were hits. A number with no mark means an inactive call.
Tests used:
Assay in all cases: log2 fold change, soluble protein after heating vs DMSO (PISA); higher = thermal stabilisation; K562 cells, 10 uM, 30 min; active = over 0.2 and 3.5 SD of the protein, either way, in both replicates (recomputed)
[1] = compound: CC1=C(C=C(C=C1)NC(=O)C2=CC(=CC=C2)C(C)(C)C#N)NC3=CC4=C(C=C3)N=CN(C4=O)C
Outline: (§1)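 Values are thermal stability changes relative to control samples and are taken from duplicates. They are stated as log2 fold changes. Before quantification by TMTpro 16plex LC-MS/MS with equalised channel sums, K562 cells at 2×10^6 cells/mL were treated with 10 μM compound for 30 min, heated in aliquots for 3 min across 48°C-58°C, pooled, extracted in PBS with 0.5% NP-40 at 4°C, and centrifuged at 21,000xg for 90 min to give the soluble supernatant.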

[2] = compound: CC1=C(C=C(C=C1)NC(=O)C2=CC(=CC=C2)N(C)C)NC(=O)C3=CC=C(C=C3)O
Outline: as §1

[3] = compound: CC1=CC=C(C=C1)SC2=C3C=C(SC3=CN=C2)C(=O)N
Outline: as §1

[4] = compound: CC1=NC(=CC=C1)C2=C(N=C(N2)C(C)(C)C)C3=CC4=NC=CN=C4C=C3
Outline: as §1

[5] = compound: CCCCN(Cc1ccc(C(=O)NO)cc1)C(=O)Nc1ccccc1 [Nexturastat A]
Outline: as §1

[6] = compound: CCCS(=O)(=O)Nc1ccc(F)c(C(=O)c2c[nH]c3ncc(-c4ccc(Cl)cc4)cc23)c1F [vemurafenib]
Outline: as §1

[7] = compound: CCCS(=O)(=O)Nc1ccc(F)c(C(=O)c2c[nH]c3ncc(Cl)cc23)c1F
Outline: as §1

[8] = compound: CCCc1cc(C)[nH]c(=O)c1CNC(=O)c1cc(-c2ccnc(N3CCN(C)CC3)c2)cc2c1cnn2C(C)C
Outline: as §1

[9] = compound: CCN(CC)Cc1ccc2cc(COC(=O)Nc3ccc(C(=O)NO)cc3)ccc2c1 [givinostat]
Outline: as §1

[10] = compound: CCN(CCCOc1ccc2c(Nc3cc(CC(=O)Nc4cccc(F)c4)[nH]n3)ncnc2c1)CCOP(=O)(O)O [barasertib]
Outline: as §1

Sequence of UniProt P48449 (P48449 whole entry, looked up): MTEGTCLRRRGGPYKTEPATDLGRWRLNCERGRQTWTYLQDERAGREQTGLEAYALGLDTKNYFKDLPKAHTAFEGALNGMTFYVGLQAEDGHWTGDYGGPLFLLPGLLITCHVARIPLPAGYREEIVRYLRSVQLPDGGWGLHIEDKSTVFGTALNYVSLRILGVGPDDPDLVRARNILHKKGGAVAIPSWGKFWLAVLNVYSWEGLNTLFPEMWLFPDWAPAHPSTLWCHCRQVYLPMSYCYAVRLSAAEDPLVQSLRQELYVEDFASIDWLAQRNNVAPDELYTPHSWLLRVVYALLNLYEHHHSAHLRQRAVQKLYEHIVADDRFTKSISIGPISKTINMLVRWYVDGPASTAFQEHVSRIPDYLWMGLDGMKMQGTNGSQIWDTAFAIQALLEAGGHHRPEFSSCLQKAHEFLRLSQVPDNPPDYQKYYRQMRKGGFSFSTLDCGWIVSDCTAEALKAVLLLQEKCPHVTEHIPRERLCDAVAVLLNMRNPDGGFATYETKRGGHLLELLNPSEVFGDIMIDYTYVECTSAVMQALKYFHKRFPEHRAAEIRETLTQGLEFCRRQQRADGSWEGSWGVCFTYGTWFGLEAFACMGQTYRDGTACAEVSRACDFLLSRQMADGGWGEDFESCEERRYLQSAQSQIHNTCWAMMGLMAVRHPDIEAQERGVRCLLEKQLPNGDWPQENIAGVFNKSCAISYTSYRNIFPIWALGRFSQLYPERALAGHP
Sequence of UniProt Q96PV6 (Q96PV6 whole entry, looked up): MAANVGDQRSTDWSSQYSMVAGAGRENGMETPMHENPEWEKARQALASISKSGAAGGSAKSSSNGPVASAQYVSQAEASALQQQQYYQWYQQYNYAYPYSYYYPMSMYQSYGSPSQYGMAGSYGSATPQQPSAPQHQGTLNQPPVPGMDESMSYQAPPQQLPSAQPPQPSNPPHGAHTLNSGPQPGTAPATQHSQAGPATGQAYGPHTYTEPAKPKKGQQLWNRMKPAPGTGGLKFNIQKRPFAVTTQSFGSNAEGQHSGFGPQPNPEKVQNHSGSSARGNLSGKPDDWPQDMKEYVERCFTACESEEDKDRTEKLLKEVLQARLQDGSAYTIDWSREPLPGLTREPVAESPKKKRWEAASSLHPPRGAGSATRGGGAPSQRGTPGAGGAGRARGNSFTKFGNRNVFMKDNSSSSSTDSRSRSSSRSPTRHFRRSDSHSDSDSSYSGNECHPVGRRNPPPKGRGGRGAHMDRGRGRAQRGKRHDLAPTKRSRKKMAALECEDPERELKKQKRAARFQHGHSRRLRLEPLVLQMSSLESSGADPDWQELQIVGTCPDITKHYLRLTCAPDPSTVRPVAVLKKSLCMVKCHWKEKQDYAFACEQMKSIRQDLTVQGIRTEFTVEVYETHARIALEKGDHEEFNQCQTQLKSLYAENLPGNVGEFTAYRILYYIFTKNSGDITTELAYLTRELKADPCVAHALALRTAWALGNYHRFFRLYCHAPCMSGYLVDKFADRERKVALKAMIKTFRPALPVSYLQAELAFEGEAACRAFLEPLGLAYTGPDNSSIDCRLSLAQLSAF
Sequence of UniProt Q93074 (Q93074 whole entry, looked up): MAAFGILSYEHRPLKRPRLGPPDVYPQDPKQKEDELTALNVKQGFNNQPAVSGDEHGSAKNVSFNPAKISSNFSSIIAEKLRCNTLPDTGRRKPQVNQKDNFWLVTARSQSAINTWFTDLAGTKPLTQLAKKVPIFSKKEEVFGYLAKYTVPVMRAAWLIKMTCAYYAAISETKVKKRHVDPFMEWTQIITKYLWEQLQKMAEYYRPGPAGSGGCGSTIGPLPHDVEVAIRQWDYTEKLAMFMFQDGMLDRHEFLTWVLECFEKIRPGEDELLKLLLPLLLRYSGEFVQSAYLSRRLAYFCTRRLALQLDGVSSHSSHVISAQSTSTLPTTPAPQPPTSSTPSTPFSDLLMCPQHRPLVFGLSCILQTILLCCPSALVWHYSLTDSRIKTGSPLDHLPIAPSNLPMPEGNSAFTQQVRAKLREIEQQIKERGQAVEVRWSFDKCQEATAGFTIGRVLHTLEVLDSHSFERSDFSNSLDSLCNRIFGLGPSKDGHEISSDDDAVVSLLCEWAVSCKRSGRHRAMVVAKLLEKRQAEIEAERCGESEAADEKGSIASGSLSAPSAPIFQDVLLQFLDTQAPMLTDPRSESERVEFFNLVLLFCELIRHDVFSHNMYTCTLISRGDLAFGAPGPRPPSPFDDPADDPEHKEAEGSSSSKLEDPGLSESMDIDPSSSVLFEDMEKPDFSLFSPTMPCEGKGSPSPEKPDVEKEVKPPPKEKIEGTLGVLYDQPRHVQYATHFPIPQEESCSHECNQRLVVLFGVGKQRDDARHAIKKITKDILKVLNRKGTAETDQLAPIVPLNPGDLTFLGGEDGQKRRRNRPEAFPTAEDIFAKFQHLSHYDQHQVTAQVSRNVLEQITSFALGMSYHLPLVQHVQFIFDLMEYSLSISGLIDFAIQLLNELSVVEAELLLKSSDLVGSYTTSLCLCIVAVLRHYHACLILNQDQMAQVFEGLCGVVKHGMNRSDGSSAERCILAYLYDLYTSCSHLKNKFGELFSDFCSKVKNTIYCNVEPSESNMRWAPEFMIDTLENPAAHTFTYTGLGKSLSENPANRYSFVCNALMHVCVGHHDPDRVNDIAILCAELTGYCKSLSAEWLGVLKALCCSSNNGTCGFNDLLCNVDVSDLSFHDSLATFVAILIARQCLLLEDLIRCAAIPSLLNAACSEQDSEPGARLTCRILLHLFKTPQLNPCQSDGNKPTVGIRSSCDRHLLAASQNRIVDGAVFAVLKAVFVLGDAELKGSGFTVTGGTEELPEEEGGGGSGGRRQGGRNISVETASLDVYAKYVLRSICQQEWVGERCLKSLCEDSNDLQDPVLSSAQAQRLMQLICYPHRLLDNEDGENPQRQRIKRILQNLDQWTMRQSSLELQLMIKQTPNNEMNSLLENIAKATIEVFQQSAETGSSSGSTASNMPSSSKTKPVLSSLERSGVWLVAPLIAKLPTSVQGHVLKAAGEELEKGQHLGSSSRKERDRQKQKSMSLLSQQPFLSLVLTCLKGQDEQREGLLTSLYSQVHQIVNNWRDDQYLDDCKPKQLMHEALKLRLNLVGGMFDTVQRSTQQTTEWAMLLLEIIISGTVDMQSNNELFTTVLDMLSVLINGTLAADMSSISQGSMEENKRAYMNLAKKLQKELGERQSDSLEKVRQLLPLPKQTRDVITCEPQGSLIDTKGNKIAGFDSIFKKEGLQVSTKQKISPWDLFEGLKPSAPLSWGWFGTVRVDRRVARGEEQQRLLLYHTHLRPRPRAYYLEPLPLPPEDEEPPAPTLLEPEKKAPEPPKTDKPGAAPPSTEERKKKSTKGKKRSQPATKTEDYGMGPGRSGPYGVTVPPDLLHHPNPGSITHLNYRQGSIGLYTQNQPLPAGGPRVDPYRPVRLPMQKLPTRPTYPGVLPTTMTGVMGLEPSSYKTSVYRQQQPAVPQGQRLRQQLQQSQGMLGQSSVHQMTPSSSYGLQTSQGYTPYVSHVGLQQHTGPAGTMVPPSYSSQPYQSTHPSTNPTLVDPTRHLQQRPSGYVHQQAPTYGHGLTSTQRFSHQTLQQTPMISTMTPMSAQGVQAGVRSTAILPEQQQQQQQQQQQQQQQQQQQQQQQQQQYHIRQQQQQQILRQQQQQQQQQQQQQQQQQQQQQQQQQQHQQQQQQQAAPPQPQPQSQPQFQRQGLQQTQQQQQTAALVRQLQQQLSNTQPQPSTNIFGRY
Sequence of UniProt P51884 (P51884 whole entry, looked up): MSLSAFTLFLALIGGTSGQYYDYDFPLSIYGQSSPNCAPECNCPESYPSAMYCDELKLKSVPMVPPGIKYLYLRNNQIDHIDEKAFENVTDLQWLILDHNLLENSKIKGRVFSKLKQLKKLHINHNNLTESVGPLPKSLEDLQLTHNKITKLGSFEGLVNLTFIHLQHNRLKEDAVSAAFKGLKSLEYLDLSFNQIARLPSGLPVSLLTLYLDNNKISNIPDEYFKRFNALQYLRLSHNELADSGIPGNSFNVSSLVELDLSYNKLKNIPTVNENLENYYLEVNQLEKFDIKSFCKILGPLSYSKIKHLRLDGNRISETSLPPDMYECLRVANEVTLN
Sequence of UniProt Q9NUN5 (Q9NUN5 whole entry, looked up): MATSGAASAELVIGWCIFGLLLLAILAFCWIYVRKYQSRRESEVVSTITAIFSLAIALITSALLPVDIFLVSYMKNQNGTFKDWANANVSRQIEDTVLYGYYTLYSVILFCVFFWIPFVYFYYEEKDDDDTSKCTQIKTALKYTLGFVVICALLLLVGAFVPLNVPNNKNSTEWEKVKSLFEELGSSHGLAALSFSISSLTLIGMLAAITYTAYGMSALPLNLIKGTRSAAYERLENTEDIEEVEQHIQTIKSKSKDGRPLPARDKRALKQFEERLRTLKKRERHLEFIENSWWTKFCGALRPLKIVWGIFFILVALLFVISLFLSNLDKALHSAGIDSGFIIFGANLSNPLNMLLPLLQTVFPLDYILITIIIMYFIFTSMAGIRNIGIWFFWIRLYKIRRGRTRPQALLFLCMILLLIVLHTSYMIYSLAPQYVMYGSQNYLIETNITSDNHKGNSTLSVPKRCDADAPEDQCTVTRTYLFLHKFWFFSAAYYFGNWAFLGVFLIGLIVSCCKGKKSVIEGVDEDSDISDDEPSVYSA
Sequence of UniProt Q15528 (Q15528 whole entry, looked up): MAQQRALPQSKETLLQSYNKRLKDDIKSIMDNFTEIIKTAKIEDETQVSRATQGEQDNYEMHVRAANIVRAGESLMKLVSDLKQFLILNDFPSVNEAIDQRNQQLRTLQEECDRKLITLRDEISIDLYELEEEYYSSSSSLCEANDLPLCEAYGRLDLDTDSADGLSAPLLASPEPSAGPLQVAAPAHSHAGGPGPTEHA
Sequence of UniProt P17936 (P17936 whole entry, looked up): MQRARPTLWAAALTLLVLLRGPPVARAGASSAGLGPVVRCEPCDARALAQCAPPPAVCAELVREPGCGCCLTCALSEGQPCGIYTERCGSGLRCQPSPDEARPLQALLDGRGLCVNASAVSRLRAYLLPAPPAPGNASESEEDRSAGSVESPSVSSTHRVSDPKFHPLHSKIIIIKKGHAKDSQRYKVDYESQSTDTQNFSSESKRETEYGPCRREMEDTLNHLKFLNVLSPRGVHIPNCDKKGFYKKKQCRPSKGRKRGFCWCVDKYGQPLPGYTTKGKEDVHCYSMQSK

Row | Target | log2 fold change [1] | log2 fold change [2] | log2 fold change [3] | log2 fold change [4] | log2 fold change [5] | log2 fold change [6] | log2 fold change [7] | log2 fold change [8] | log2 fold change [9] | log2 fold change [10]
1 | MAP4K5 (UniProt Q9Y4K4) | 0.01 | 0.082 | 0.025 | -0.012 | -0.042 | -0.025 | -0.008 | -0.047 | -0.024 | 0.1
2 | MFSD1 isoform 6 (UniProt Q9H3U5) | 0.056 | -0.008 | -0.046 |  | -0.106 | -0.053 | -0.059 | 0.021 | 0.008 | 0.041
3 | KIAA1324L (UniProt A8MWY0) | -0.065 | -0.022 | 0.028 | 0.002 | 0.045 | 0.002 | -0.048 | 0.05 | 0.032 | 0.002
4 | LBR (UniProt Q14739) | 0.045 | -0.035 | -0.002 | 0.045 | -0.108 | 0.063 | 0.05 | -0.009 | 0.125 | 0.024
5 | LUM (UniProt P51884) | -0.011 | 0.403 | 0.042 | 0.061 | -0.008 | 0.069 | -0.266 |  | -0.108 | 
6 | MAP4 isoform 5 (UniProt P27816) | 0.013 | 0.055 | -0.173 |  | 0.105 |  | -0.01 | -0.161 | -0.028 | -0.114
7 | IL10RB (UniProt Q08334) | 0.19 |  | -0.012 | -0.17 | 0.082 | -0.004 | 0.018 |  | 0.088 | 0.063
8 | LENG8 (UniProt Q96PV6) | 0.112 | -0.201 |  | 0.009 | -0.139 | 0.146 |  | 0.066 | 0.09 | 0.173
9 | LMBRD1 (UniProt Q9NUN5) | 0.073 | 0.02 | 0.023 |  | -0.034 | -0.101 | -0.057 | -0.077 | 0.05 | -0.039
10 | MED22 (UniProt Q15528) | -0.023 | 0.034 |  | 0.015 | -0.033 | 0.043 |  | 0.014 | 0.117 | 0.028
11 | IP6K1 (UniProt Q92551) | 0.443 | 0.022 |  |  | 0.232 |  | -0.015 | 0.068 | -0.008 | 0.259
12 | MASTL (UniProt Q96GX5) | 0.032 | 0.187 |  | -0.056 | -0.149 | -0.028 |  | -0.032 | -0.038 | -0.013
13 | IGFBP3 isoform 2 (UniProt P17936) | -0.187 |  | 0.1 | 0.205 | 0.204 | 0.031 | 0.076 |  |  | 
14 | MAP2K2 (UniProt P36507) | -0.018 | 0.013 | 0.009 | 0.028 | -0.001 | -0.008 | -0.002 | 0.17 | 0.014 | 0.011
15 | KMT2C isoform 3 (UniProt Q8NEZ4) | -0.053 | -0.07 |  |  | -0.046 | -0.103 |  | -0.033 | 0.011 | -0.003
16 | MED12 isoform 2 (UniProt Q93074) | 0.034 | -0.202 | -0.015 | -0.09 | 0.012 |  | 0.071 | 0.023 | 0.106 | -0.135
17 | LSS (UniProt P48449) | -0.032 | -0.122 | -0.071 | 0.054 | 0.012 | 0.03 | 0.073 | 0 | 0.766 (active) | 0.382
18 | ITGA2B (UniProt P08514) | -0.071 | 0.064 | -0.058 | -0.052 | 0.121 | -0.105 | 0.134 |  | 0.09 | 
19 | LPIN3 isoform 2 (UniProt Q9BQK8) | -0.152 | 0.005 | -0.04 |  | -0.014 | -0.001 | -0.069 | -0.014 | -0.006 | -0.054
20 | LYN isoform 2 (UniProt P07948) | 0.056 |  | -0.079 | -0.079 | 0.376 | 0.095 | -0.296 |  | -0.168 | 
21 | LYPLA2 (UniProt O95372) | 0.043 | -0.131 | 0.082 | -0.056 | -0.071 | 0.132 | 0.038 | -0.001 | -0.055 | -0.099
22 | LONP2 (UniProt Q86WA8) | 0.173 | -0.119 | 0.08 | 0.009 | -0.083 | 0.128 | -0.137 | 0.013 | -0.05 | -0.056
23 | KIF11 (UniProt P52732) | -0.032 | -0.119 | -0.005 | -0.033 | 0.155 | 0.071 | 0.077 | 0.076 | 0.09 | 0.049
24 | LPGAT1 (UniProt Q92604) | -0.077 | 0 | 0.034 | 0.077 | 0.036 | 0.018 | 0.086 | -0.033 | 0.064 | 0.068
25 | LRFN1 (UniProt Q9P244) | 0.052 | 0.076 | 0.02 | -0.101 | 0.241 | -0.031 | 0.054 |  | -0.025 | 0.037
